From PubChem BioAssay (NCI) come the findings set out here.

This is part of a sample that, as a whole, favours compounds with a hit. Of some 83,000 tested, about 20% had one in any assay.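 Compound tested at a single concentration for 48 hours in 96-well plates; a percent growth value below 10 was scored as active.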 Unmarked numbers belong to inactive results. The source made the active and inactive calls.

Common to all, as to experiment: NCI-60 one-dose screen, 48 h (100 = growth as untreated, 0 = no growth, -100 = all killed)
Conditions in all cases: 10 µM unless noted

Test [1] has as its system NCI-H23 lung.
Test [2] relates to NCI-H226 lung.
In test [3] the test system is NCI-H322M lung.
The subject of test [4] is HOP-62 NSCLC.
For test [5], the system named is NCI-H460 lung.
Test [6] relates to HOP-92 NSCLC.
Test [7] relates to NCI-H522 lung.
Test [8] relates to A549/ATCC NSCLC.
Test [9] relates to 786-0 renal.
In test [10] the test system is COLO 205 colon.
Test [11] has as its system DU-145 prostate.
Test [12] has as its system K-562 leukemia.
In test [13] the test system is MALME-3M melanoma.
Test [14] relates to MDA-MB-231 breast.
Test [15] has as its system RXF 393 renal.
Test [16] concerns SF-268 CNS.
Test [17] concerns SF-295 CNS.
The test system of test [18] is SF-539 CNS.
Test [19] relates to UACC-257 melanoma.
The test system of test [20] is M14 melanoma.

On to `COc1ccc(-c2c3c(cn2Cc2cccc(OC)c2)-c2oncc2CCC3)cc1`, for which the growth in [1] is 105%; in test [2] it was 85%; in [3], 103%; in test [4], 102%; in [5], 98.9%; in test [6] it was 74.2%. Further, the growth is 96.3% in test [7]; 98.9% in test [8]; 103% in [9]; 95.2% in test [10]; 101% in [11]; 85.6% in test [12]. In addition, the growth was 95.6% in test [13]; 101% in [14]; 111% in test [15]; 99.5% in [16]; 97% in test [17]; 97.8% in test [18]. The growth in test [19] is 96.6%; in test [20], 91.6%.

On to `CCOC(=O)c1c(N)c(C#N)cn1Cc1ccc(Cl)cc1Cl`, for which the growth in test [1] is 84.4%; in test [2], 85.1%; in [3] it was 87.4%; in test [4], 68.7%; in test [5] it was 81.2%; in test [6] it was 73.1%. Besides, the growth in test [7] is 67.2%; in test [8], 76.2%; in test [9], 76.4%; in test [10], 106%; in test [11], 93.5%; in test [12], 24.8%. Further, the growth in test [13] was 85.6%; in [14], 43.9%; in test [15], 63.1%; in test [16] it was 80.5%; in [17], 80.2%; in test [18], 73.3%. Also, the growth in test [19] was 92.7%; in [20], 72.4%.

Turning to `O=C(/C=C/c1cccc(Br)c1)c1cccc(OCCCCOc2cccc(C(=O)/C=C/c3cccc(Br)c3)c2)c1`, the growth in [1] is 98%; in test [2], 103%; in test [3], 103%; in test [4] it was 107%; in test [5], 100%; in test [6], 115%. Further, the growth in [7] was 98.1%; in [8] it was 98.8%; in [9], 106%; in [10] it was 115%; in test [11] it was 109%; in test [12], 90.1%. Also, the growth in test [13] is 98%; in test [14], 101%; in test [15], 105%; in test [16], 99.9%; in test [17], 107%; in [18], 104%. For the same molecule, the figures for the growth in test [19] and in test [20] were 109% and 93.9%, respectively.

Take `CSc1ccc(C(=NNS(=O)(=O)c2ccc(C)cc2)c2ccc(Cl)cc2)cc1`: the growth in test [1] is 94%; in test [2], 98%; in test [3], 92.7%; in [4], 98.6%; in test [5], 104%; in test [6], 86.9%. Further, the growth is 94.4% in [7]; 99.6% in test [8]; 104% in test [9]; 119% in test [10]; 108% in [11]; 94.6% in [12]. The growth in test [13] was 89.9%; in test [14] it was 104%; in test [15], 101%; in [16], 95.3%; in test [17], 96.9%; in test [18] it was 102%. Also, the growth is 100% in [19] and 103% in test [20].

Consider `Cc1cc(C)cc(NC2=C(Cl)C(=O)c3nc(C)ccc3C2=O)c1`, for which the growth in test [1] is 22.1%; in [2], 28.5%; in [3] it was 91.7%; in test [4], 101%; in test [5] it was 93.1%; in test [6], 118%. The growth is 19% in test [7]; 73.7% in [8]; 79% in test [9]; 107% in [10]; 2.27% (active) in test [11]; 6.63% (active) in [12]. Also, the growth in [13] was 76.1%; in test [14], 53.8%; in test [15], 75%; in [16], 85.2%; in test [17], 77.2%; in [18], 71.5%. In addition, the figures for the growth in test [19] and in test [20] were 30.1% and 72.8%, respectively.

In the case of `O=C(O)CC1CCN(c2ccc3nnc(Cl)n3n2)CC1`, the growth was 93.9% in [1]; 98.7% in [2]; 96.2% in [3]; 93.3% in [4]; 108% in test [5]; 96.2% in [6]. Further, the growth in test [7] was 96%; in test [8], 103%; in [9], 100%; in [10] it was 107%; in [11] it was 107%; in [12], 105%. In addition, the growth was 102% in [13]; 112% in test [14]; 109% in test [15]; 100% in [16]; 102% in test [17]; 102% in test [18]. The growth was 109% in test [19] and 94.6% in test [20].

On to `O=C(/C=C/c1ccc(F)cc1)Nc1cccc2cccnc12`, for which the growth was 91.6% in [1]; 97.8% in test [2]; 101% in test [3]; 98.5% in test [4]; 89.4% in test [5]; 108% in [6]. In addition, the growth was 97.5% in test [7]; 107% in test [8]; 108% in test [9]; 114% in [10]; 107% in [11]; 101% in test [12]. Also, the growth in [13] was 100%; in test [14], 100%; in test [15], 110%; in test [16], 104%; in test [17], 111%; in test [18] it was 102%. Also, the growth was 114% in test [19] and 98.5% in test [20].

Turning to `CCNC(=O)Oc1ccc(/C(=C(/C)c2ccc(Cl)cc2)c2ccc(OCCN3CCCCCC3)cc2)cc1`, the growth in test [1] was 22.1%; in [2] it was 80.9%; in [3], 75.9%; in [4] it was -19.9% (active); in test [5] it was -62.3% (active); in test [6], 60%. The growth in [7] is 82.4%; in test [8], 43.9%; in test [9], 22.5%; in [10], -74.5% (active); in test [11], 58.5%; in [12], 5.06% (active). Further, the growth in test [13] is -58.4% (active); in test [14], 21.3%; in test [15] it was -10.3% (active); in test [16] it was 53.9%; in test [17] it was -40.1% (active); in test [18], -44% (active). Moreover, the growth was -19.9% (active) in test [19] and -76.5% (active) in [20].
